Results taken from PubChem BioAssay (NCI).
The panel holds about 79,000 compounds, 15% with a hit somewhere; the sample as a whole holds those more often. Activity calls are given as the source filed them. No stated cut-off is given here; in the data, active means growth inhibition above about 70%; inactive means the rest.

What was measured:
[1] = NCI Yeast Anticancer Drug Screen. Data for the wt2 strain (AID 169);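 further: 0% = growth of vehicle-treated yeast cultures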; conditions: S. cerevisiae wt2 strain growth inhibition, stronger effect = higher value
Outline: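 The panel's yeast strains carry defined changes in DNA repair or cell cycle genes. Each strain is grown with compound, and growth loss is scored relative to vehicle.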

[2] = NCI Yeast Anticancer Drug Screen. Data for the mlh1 strain (AID 171);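 further: 0% = growth of vehicle-treated control cultures of the same strain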; conditions: S. cerevisiae mlh1 strain growth inhibition, stronger effect = higher value
Outline: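 Inhibition values reflect reduced yeast growth in the presence of compound, referenced to vehicle controls, using a strain chosen for its alteration in DNA repair or cell cycle control.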

[3] = NCI Yeast Anticancer Drug Screen. Data for the sgs1 strain (AID 173);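 further: 0% = growth of vehicle-only control cultures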; conditions: S. cerevisiae sgs1 mutant, stronger effect = higher value
Outline: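 Vehicle-treated cultures served as reference for growth inhibition of a yeast strain altered in DNA damage repair or cell cycle control after compound exposure.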

[4] = NCI Yeast Anticancer Drug Screen. Data for the mlh1 rad18 strain (AID 175); conditions: S. cerevisiae mlh1 rad18 strain growth inhibition, stronger effect = higher value
Outline: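 Inhibition values reflect reduced growth of mutant yeast versus vehicle-treated controls following compound exposure; the mutations affect DNA damage repair.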

[5] = NCI Yeast Anticancer Drug Screen. Data for the rad18 strain (AID 177); conditions: S. cerevisiae rad18 mutant growth inhibition, stronger effect = higher value
Outline: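 Steps: expose repair-mutant yeast to compound; measure growth; express as inhibition relative to vehicle control.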

[6] = NCI Yeast Anticancer Drug Screen. Data for the rad52 strain (AID 147);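 further: 0% = growth of vehicle-treated control cultures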; conditions: S. cerevisiae rad52 mutant growth inhibition, stronger effect = higher value
Outline: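 Inhibition of yeast growth, referenced to vehicle controls, was the measured output for a strain with defective DNA damage repair.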

[7] = NCI Yeast Anticancer Drug Screen. Data for the wt1 strain (AID 149);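 further: 0% = growth of vehicle-treated wt1 cultures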; conditions: S. cerevisiae wt1 strain (SPY 50644) growth inhibition, stronger effect = higher value
Outline: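 Growth inhibition read against vehicle controls after compound exposure of the wt1 yeast strain.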

[8] = NCI Yeast Anticancer Drug Screen. Data for the rad50EPP+ strain (AID 151);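 further: 0% = growth of vehicle-treated control cultures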; conditions: S. cerevisiae rad50 mutant strain, stronger effect = higher value
Outline: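 Genetically defined yeast (rad50EPP+, DNA damage repair alteration) is grown with compound, and inhibition of growth is expressed relative to vehicle-treated controls.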

[9] = NCI Yeast Anticancer Drug Screen. Data for the mgt1 strain (AID 153); conditions: S. cerevisiae mgt1 mutant growth inhibition, stronger effect = higher value
Outline: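 In the mgt1 strain, test compounds were added and growth inhibition was determined relative to vehicle-treated controls.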

[10] = NCI Yeast Anticancer Drug Screen. Data for the rad50 strain (AID 155);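 further: 0% = growth of vehicle-only cultures of the same strain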; conditions: S. cerevisiae rad50 strain growth inhibition, stronger effect = higher value
Outline: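 Readout: growth inhibition relative to vehicle-treated cultures. Compound exposure was carried out in a genetically defined yeast strain deficient in DNA damage repair.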

[11] = NCI Yeast Anticancer Drug Screen. Data for the mec2-1 strain (AID 157); conditions: S. cerevisiae mec2-1 strain, stronger effect = higher value
Outline: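 Each compound was tested on mec2-1 yeast, a strain altered in DNA damage repair or cell cycle control. Growth inhibition is reported relative to vehicle.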

[12] = NCI Yeast Anticancer Drug Screen. Data for the rad14 strain (AID 159);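 further: 0% = growth of vehicle-treated control cultures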; conditions: S. cerevisiae rad14 strain growth inhibition, stronger effect = higher value
Outline: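 Growth inhibition vs vehicle controls; genetically altered yeast strain (DNA damage repair defect) treated with test compounds.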

[13] = NCI Yeast Anticancer Drug Screen. Data for the sgs1 mgt1 strain (AID 161);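 further: 0% = growth of cultures given vehicle only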; conditions: S. cerevisiae sgs1 mgt1 strain, stronger effect = higher value
Outline: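 Mutant yeast exposed to compound; growth scored against vehicle-only wells.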

[14] = NCI Yeast Anticancer Drug Screen. Data for the CLN2oe strain (AID 163);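 further: 0% = growth of vehicle-only control cultures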; conditions: S. cerevisiae CLN2oe strain, stronger effect = higher value
Outline: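 First, the altered yeast strain was treated with each compound; second, its growth was measured; finally, inhibition was derived by comparison with vehicle controls.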

[15] = NCI Yeast Anticancer Drug Screen. Data for the cln2 rad14 strain (AID 165);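 further: 0% = growth equal to vehicle treated cultures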; conditions: S. cerevisiae cln2 rad14 strain, stronger effect = higher value
Outline: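 Test compounds were added to cln2 rad14 yeast cultures; inhibition of growth was then determined by comparison with vehicle treatment.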

[16] = NCI Yeast Anticancer Drug Screen. Data for the bub3 strain (AID 167); conditions: S. cerevisiae bub3 mutant strain, stronger effect = higher value
Outline: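 Readout: yeast growth inhibition, expressed relative to vehicle-only wells. The test organism is a mutant strain from a panel with lesions in DNA repair or checkpoint genes.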

[17] = at 5.0 µM (retest, dose inferred, filed as 0.5)
[18] = at 50.0 µM (retest, dose inferred, filed as 5.0)

Measured: growth inhibition

Cn1cc(NC(=O)c2cc(NC(=O)CN=C(N)N)cn2C)cc1C(=O)NCCC(=N)N
inactive: [1]; at 1.2 µM 17% | [1]; at 3.7 µM 13% | [1]; at 11.0 µM 23% | [2]; at 1.2 µM -8% | [2]; at 3.7 µM -16% | [2]; at 11.0 µM -7% | [3]; at 1.2 µM 4% | [3]; at 3.7 µM 6% | [3]; at 11.0 µM 17% | [4]; [17] -18% | [5]; at 1.2 µM -4% | [5]; at 3.7 µM -18% | [5]; at 11.0 µM 14%
active: [1]; at 33.0 µM 95% | [1]; at 100.0 µM 97% | [2]; at 33.0 µM 93% | [2]; at 100.0 µM 98% | [3]; at 33.0 µM 93% | [3]; at 100.0 µM 96% | [4]; [18] 94% | [4]; at 50.0 µM 85.5% | [5]; at 33.0 µM 95% | [5]; at 100.0 µM 97%

O=[N+]([O-])c1ccc(N2CCC(CCCC3CCN(c4ccc([N+](=O)[O-])cc4[N+](=O)[O-])CC3)CC2)c([N+](=O)[O-])c1
inactive: [6]; at 1.2 µM -24% | [6]; at 3.7 µM -17% | [6]; at 11.0 µM -7% | [6]; at 33.0 µM 0% | [6]; at 100.0 µM 20% | [7]; at 1.2 µM -6% | [7]; at 3.7 µM -1% | [7]; at 11.0 µM 5% | [7]; at 33.0 µM 11% | [7]; at 100.0 µM 11% | [8]; at 1.2 µM -6% | [8]; at 3.7 µM -14% | [8]; at 11.0 µM -17% | [8]; at 33.0 µM -4% | [8]; at 100.0 µM 18% | [9]; at 1.2 µM -18% | [9]; at 3.7 µM -4% | [9]; at 11.0 µM 0% | [9]; at 33.0 µM 10% | [10]; at 1.2 µM 7% | [10]; at 3.7 µM 1% | [10]; at 11.0 µM 4% | [10]; at 33.0 µM 12% | [10]; at 100.0 µM 31% | [11]; at 1.2 µM -35% | [11]; at 3.7 µM -27% | [11]; at 11.0 µM -22% | [11]; at 33.0 µM -20% | [11]; at 50.0 µM 48.5% | [11]; at 100.0 µM -8% | [12]; at 1.2 µM -32% | [12]; at 3.7 µM -27% | [12]; at 11.0 µM -13% | [12]; at 33.0 µM -16% | [12]; at 100.0 µM 19% | [13]; [17] -41% | [13]; [18] 51% | [14]; at 1.2 µM -8% | [14]; at 3.7 µM -3% | [14]; at 11.0 µM 3% | [14]; at 33.0 µM -19% | [14]; at 100.0 µM 7% | [15]; [17] 10% | [15]; [18] 50% | [15]; at 50.0 µM 46.2% | [16]; at 1.2 µM -17% | [16]; at 3.7 µM -24% | [16]; [17] 6% | [16]; at 11.0 µM -32% | [16]; at 33.0 µM -6% | [16]; [18] 47% | [16]; at 100.0 µM -4% | [1]; at 1.2 µM -15% | [1]; at 3.7 µM -21% | [1]; at 11.0 µM -9% | [1]; at 33.0 µM 8% | [1]; at 100.0 µM 39% | [2]; at 1.2 µM -19% | [2]; at 3.7 µM -25% | [2]; at 11.0 µM -21% | [2]; at 33.0 µM -24% | [2]; at 100.0 µM 32% | [3]; at 1.2 µM -24% | [3]; at 3.7 µM -17% | [3]; at 11.0 µM -15% | [3]; at 33.0 µM 21% | [3]; at 100.0 µM 52% | [4]; at 50.0 µM 68.3% | [5]; at 1.2 µM -24% | [5]; at 3.7 µM -25% | [5]; at 11.0 µM -14% | [5]; at 33.0 µM -5% | [5]; at 100.0 µM 4%
active: [9]; at 100.0 µM 77% | [10]; [17] 98% | [10]; [18] 99% | [10]; at 50.0 µM 75% | [11]; [17] 99% | [11]; [18] 99% | [13]; at 50.0 µM 87.5% | [16]; at 50.0 µM 84.3% | [4]; [17] 99% | [4]; [18] 99%

Oc1cccnc1[Se]
inactive: [6]; at 1.2 µM 4% | [6]; at 3.7 µM 7% | [6]; at 11.0 µM 55% | [7]; at 1.2 µM -2% | [7]; at 3.7 µM -3% | [7]; at 11.0 µM -4% | [7]; at 33.0 µM 46% | [8]; at 1.2 µM 1% | [8]; at 3.7 µM 9% | [8]; at 11.0 µM 33% | [9]; at 1.2 µM -4% | [9]; at 3.7 µM -3% | [9]; at 11.0 µM -2% | [9]; at 33.0 µM 68% | [10]; at 1.2 µM 2% | [10]; at 3.7 µM 6% | [10]; [17] -15% | [10]; at 11.0 µM 60% | [10]; [18] 55% | [11]; at 1.2 µM -3% | [11]; at 3.7 µM -5% | [11]; [17] -2% | [11]; at 11.0 µM -3% | [11]; at 33.0 µM 38% | [11]; [18] -10% | [12]; at 1.2 µM 1% | [12]; at 3.7 µM 1% | [12]; at 11.0 µM 5% | [13]; [17] -10% | [13]; [18] 4% | [14]; at 1.2 µM -3% | [14]; at 3.7 µM 3% | [14]; at 11.0 µM -8% | [14]; at 33.0 µM 2% | [14]; at 100.0 µM 37% | [15]; [17] 7% | [15]; [18] 6% | [16]; at 1.2 µM -6% | [16]; at 3.7 µM -7% | [16]; [17] -21% | [16]; at 11.0 µM -13% | [16]; at 33.0 µM -5% | [16]; [18] -18% | [16]; at 100.0 µM 63% | [1]; at 1.2 µM -5% | [1]; at 3.7 µM -9% | [1]; at 11.0 µM -15% | [2]; at 1.2 µM -2% | [2]; at 3.7 µM 2% | [2]; at 11.0 µM 11% | [3]; at 1.2 µM -1% | [3]; at 3.7 µM 21% | [3]; at 11.0 µM 11% | [4]; [17] 7% | [4]; [18] 59% | [5]; at 1.2 µM -2% | [5]; at 3.7 µM 3% | [5]; at 11.0 µM 20%
active: [6]; at 33.0 µM 99% | [6]; at 100.0 µM 99% | [7]; at 100.0 µM 99% | [8]; at 33.0 µM 74% | [8]; at 100.0 µM 96% | [9]; at 100.0 µM 99% | [10]; at 33.0 µM 98% | [10]; at 50.0 µM 99% | [10]; at 100.0 µM 99% | [11]; at 50.0 µM 97.5% | [11]; at 100.0 µM 98% | [12]; at 33.0 µM 95% | [12]; at 100.0 µM 99% | [13]; at 50.0 µM 95.3% | [15]; at 50.0 µM 99% | [16]; at 50.0 µM 99.2% | [1]; at 33.0 µM 97% | [1]; at 100.0 µM 99% | [2]; at 33.0 µM 98% | [2]; at 100.0 µM 99% | [3]; at 33.0 µM 98% | [3]; at 100.0 µM 99% | [4]; at 50.0 µM 98% | [5]; at 33.0 µM 94% | [5]; at 100.0 µM 99%
